The results in this text go back to PMC11995724, “Antibiotic target discovery by integrated phenotypic and activity-based profiling of electrophilic fragments” (Cell chemical biology, 2025).

The structures appear in SMILES notation. About 110 (3.4%) of roughly 3,200 compounds showed an effect of 50% or more. Many of the other results were omitted from the sample, so strong results are more common in it than they were.

The subject of the experiment is T1, V. cholerae SAD30.
T1 construct: SAD30
Also on record: species or system S. aureus MSSA476 (TSB) or V. cholerae SAD30 (LB); 384-well bacterial growth screen at 25 uM, OD600 relative to DMSO control. Particulars: relative growth, OD600, LB; 25 µM; inhibitor.
`O=C(CCl)Nc1nnc(-c2ccccc2Cl)s1` [6-K17, 2-chloro-N-[5-(2-chlorophenyl)-1,3,4-thiadiazol-2-yl]acetamide]: the “% of control remaining” value amounted to 95.8574%. Take `O=C(CCl)NCCc1ccc(Cl)cc1Cl` [6-M16, 2-chloro-N-[2-(2,4-dichlorophenyl)ethyl]acetamide]: the “% of control remaining” value amounted to 96.0091%.

For the molecule `O=C(CCl)NCCOc1cccc(F)c1` [6-G03, 2-chloro-N-[2-(3-fluorophenoxy)ethyl]acetamide], the “% of control remaining” value is given as 108.75%. Take `C=CC(=O)N1CCC(C(=O)N[C@]2(C(=O)OC)CC[C@@H](C)CC2)CC1` [3-E17, methyl (1r,4r)-4-methyl-1-[1-(prop-2-enoyl)piperidine-4-amido]cyclohexane-1-carboxylate]: the “% of control remaining” value is 101.088%. In the case of `C=CC(=O)N(C)CC(=O)NCc1c(O)nnc(C)c1C` [2-I20, N-({[(3-hydroxy-5,6-dimethylpyridazin-4-yl)methyl]carbamoyl}methyl)-N-methylprop-2-enamide], the “% of control remaining” value worked out at 95.9085%. With `COc1cc([N+](=O)[O-])ccc1NC(=O)C(C)Cl` (stereo not drawn) [4-K12, 2-chloro-N-(2-methoxy-4-nitrophenyl)propanamide] the figure was 93.5087%; with `N#CC(=Cc1ccc(-c2ccccc2Cl)o1)C(=O)N1CCCCC1` [8-F20, 3-[5-(2-chlorophenyl)furan-2-yl]-2-(piperidine-1-carbonyl)prop-2-enenitrile], 64.378%; with `CCS(=O)(=O)N1CCc2cc(C(=O)CCl)ccc21` [10-E18, 2-chloro-1-[1-(ethanesulfonyl)-2,3-dihydro-1H-indol-5-yl]ethan-1-one], 27.8979%. The result for `Cc1cc(C)c(C(=O)CCl)c(C)c1` [10-C08, 2-chloro-1-(2,4,6-trimethylphenyl)ethan-1-one] reads 98.9675%.

Turning to `Cc1cccc2nc(C3CCN(C(=O)C(C)Cl)CC3)oc12` (stereo not drawn) [7-M12, 2-chloro-1-[4-(7-methyl-1,3-benzoxazol-2-yl)piperidin-1-yl]propan-1-one], the “% of control remaining” value is recorded as 63.8361%. With `N#CC(=Cc1ccccc1OC(F)F)C(=O)Nc1ccccc1Cl` [9-M21, N-(2-chlorophenyl)-2-cyano-3-[2-(difluoromethoxy)phenyl]prop-2-enamide] the figure was 89.5309%. As to `COC(=O)c1ccc2[nH]cc(C(=O)CCl)c2c1` [10-D05, methyl 3-(2-chloroacetyl)-1H-indole-5-carboxylate], the “% of control remaining” value is on record as 99.1233%. With `C=CC(=O)N1CCC(C(=O)N(C)Cc2ccon2)CC1` [2-I14, N-methyl-N-[(1,2-oxazol-3-yl)methyl]-1-(prop-2-enoyl)piperidine-4-carboxamide] the figure was 86.7992%.

As for `N#CC(=Cc1ccc(O)cc1)C(=O)Nc1cc(Cl)ccc1Cl` [9-F03, 2-cyano-N-(2,5-dichlorophenyl)-3-(4-hydroxyphenyl)prop-2-enamide], the “% of control remaining” value was 117.947%. With `Cc1cc(C(=O)CCl)c(C)n1Cc1ccc(F)cc1` [10-N17, 2-chloro-1-{1-[(4-fluorophenyl)methyl]-2,5-dimethyl-1H-pyrrol-3-yl}ethan-1-one] the figure was 95.5387%; with `CN1C(=O)Cc2cc(C(=O)CCl)ccc21` [10-G07, 5-(2-chloroacetyl)-1-methyl-2,3-dihydro-1H-indol-2-one], 54.3931%. In the case of `CC(Cl)C(=O)NCCc1ccc(F)cc1` (stereo not drawn) [6-F06, 2-chloro-N-[2-(4-fluorophenyl)ethyl]propanamide], the “% of control remaining” value is reported as 86.757%. Turning to `CCN(Cc1ccc(Cl)s1)C(=O)CCl` [6-M11, 2-chloro-N-[(5-chlorothiophen-2-yl)methyl]-N-ethylacetamide], the “% of control remaining” value was 83.1169%. Regarding `C=CC(=O)N1CCC(C(=O)Oc2ccc(NC(C)=O)cc2)CC1` [3-M16, 4-acetamidophenyl 1-(prop-2-enoyl)piperidine-4-carboxylate], the “% of control remaining” value was 96.1478%.

In the case of `O=C(CCl)c1sccc1Cl` [10-K11, 2-chloro-1-(3-chlorothiophen-2-yl)ethan-1-one], the “% of control remaining” value is 0%. The result for `O=C1C=CC(=O)N1c1ccccc1Sc1ccc(Cl)cc1` [10-A03, 1-{2-[(4-chlorophenyl)sulfanyl]phenyl}-2,5-dihydro-1H-pyrrole-2,5-dione] reads 28.6772%; that for `Cc1cccc(C=C(C#N)C(=O)Nc2ccc(C(=O)O)cc2)c1` [8-M21, 4-[2-cyano-3-(3-methylphenyl)prop-2-enamido]benzoic acid], 75.7988%; that for `CC(C)NC(=O)C(C#N)=Cc1ccc(Cl)cc1` [9-C09, 3-(4-chlorophenyl)-2-cyano-N-(propan-2-yl)prop-2-enamide], 85.3161%. Regarding `Cc1noc(C)c1C(=O)CCl` [10-K13, 2-chloro-1-(3,5-dimethyl-1,2-oxazol-4-yl)ethan-1-one], the “% of control remaining” value was 23.0664%. The result for `CC(Cl)C(=O)Nc1ccccc1Sc1ccccc1` (stereo not drawn) [6-H10, 2-chloro-N-[2-(phenylsulfanyl)phenyl]propanamide] reads 56.4224%; that for `COc1ccc(OC)c(NC(=O)CCl)c1` [6-O04, 2-chloro-N-(2,5-dimethoxyphenyl)acetamide], 96.0091%. With `Cl.O=C(CCl)Nc1ccccn1` [5-B14, 2-chloro-N-(pyridin-2-yl)acetamide hydrochloride], the “% of control remaining” value is reported as 98.0141%.

In the case of `O=C1C=CC(=O)N1CCCCO` [10-K07, 1-(4-hydroxybutyl)-2,5-dihydro-1H-pyrrole-2,5-dione], the “% of control remaining” value was 17.4557%. With `O=C(CCl)Nc1cc(Cl)cc(Cl)c1` [4-K09, 2-chloro-N-(3,5-dichlorophenyl)acetamide] the figure was 84.8825%.

Regarding `C=CC(=O)N1CCCCC(S(C)(=O)=O)C1` (stereo not drawn) [2-E17, 1-(3-methanesulfonylazepan-1-yl)prop-2-en-1-one], the “% of control remaining” value is on record as 92.6662%.
